Source: PubChem BioAssay (National Center for Advancing Translational Sciences (NCATS))
Pol iota inh – DNA polymerase iota (human) inhibition. Q9UNA4. Pol iota fluorescent replication assay, 10 min. AID 588590. Potency, µM (top dose mostly 115 µM), actives largely listed as inhibitors. actives 1% (n = 390,000)
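Pol iota at 10 nM preincubated 15 min with compounds at room temperature; reaction started with fluorescent substrate, 50 nM final. Fluorescence read kinetically at 0 and 10 min; buffer-only wells as negative control.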
WRN helicase inh – WRN helicase (human) inhibition; Potency, µM (highest dose often 114 µM), hits mostly inhibitors; actives 0.46% (n = 360,000); AID 651768; WRN helicase unwinding, fluorescent forked duplex, kinetic; Q14191; note: nearly all actives have a fitted effect of over 55% in size
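WRN at 20 nM final was preincubated with compound for 15 min at room temperature; reaction started with 100 nM forked duplex oligonucleotide carrying fluorophore and quencher plus 2 mM ATP (final). Unwinding followed kinetically by red fluorescence (ex 525/em 598 nm).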
POLK inh – blocks human DNA polymerase kappa activity | Q9UBT6 | purified Pol kappa, fluorescent DNA synthesis assay, 10 min | Potency, µM (top dose mostly 107 µM), usual class: inhibitors | actives 0.53% (n = 400,000) | AID 588579
Target sequence (Q9UBT6 whole entry, looked up): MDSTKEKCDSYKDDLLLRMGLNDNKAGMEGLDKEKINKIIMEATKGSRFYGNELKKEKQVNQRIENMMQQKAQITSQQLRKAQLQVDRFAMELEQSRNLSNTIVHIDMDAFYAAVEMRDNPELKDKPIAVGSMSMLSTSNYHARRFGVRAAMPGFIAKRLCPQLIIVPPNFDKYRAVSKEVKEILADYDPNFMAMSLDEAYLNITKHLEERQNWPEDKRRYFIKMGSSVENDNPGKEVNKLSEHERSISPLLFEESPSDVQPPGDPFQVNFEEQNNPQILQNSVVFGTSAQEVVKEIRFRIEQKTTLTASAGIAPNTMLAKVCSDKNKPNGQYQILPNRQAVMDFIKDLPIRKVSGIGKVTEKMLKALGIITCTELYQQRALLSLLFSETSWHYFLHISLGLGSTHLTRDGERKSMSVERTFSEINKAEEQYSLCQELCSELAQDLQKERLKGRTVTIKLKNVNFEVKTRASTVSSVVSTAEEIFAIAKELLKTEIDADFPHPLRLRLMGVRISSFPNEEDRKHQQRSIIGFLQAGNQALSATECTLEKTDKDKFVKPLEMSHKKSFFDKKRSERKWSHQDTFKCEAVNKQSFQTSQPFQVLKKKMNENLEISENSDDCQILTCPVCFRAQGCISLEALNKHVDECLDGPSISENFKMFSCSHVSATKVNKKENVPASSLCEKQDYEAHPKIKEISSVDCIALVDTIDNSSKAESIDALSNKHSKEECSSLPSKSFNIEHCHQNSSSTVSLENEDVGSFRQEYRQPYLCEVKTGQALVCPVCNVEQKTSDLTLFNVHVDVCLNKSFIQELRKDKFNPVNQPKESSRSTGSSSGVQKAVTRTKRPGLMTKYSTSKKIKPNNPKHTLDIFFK
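Kinetic fluorescence screen: compound preincubated 15 min RT with 10 nM enzyme; 50 nM substrate (final) initiates; reads at 0/10 min.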
Pol eta inh – DNA polymerase eta (human) inhibition. Potency, µM (top dose mostly 114 µM), actives largely listed as inhibitors. recombinant Pol eta, fluorescent DNA replication assay. Q9Y253. actives 1.2% (n = 390,000)
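Fluorescent replication assay: 50 nM final substrate added after a 15 min room-temperature compound preincubation with 10 nM enzyme. Signal taken at 0 min and again at 10 min.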
L3MBTL1 block – inhibitors of human L3MBTL1; Q9Y468; AlphaScreen L3MBTL1–H3K9me1 peptide binding; Potency, µM (highest dose often 57.1 µM), most hits filed as inhibitors; actives 0.66% (n = 230,000); AID 485360; note: nearly all actives have a fitted effect of over 60% in size
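Displacement of a biotinylated histone H3(1-15) peptide monomethylated at Lys9 (75 nM) from L3MBTL1 (50 nM) was measured by AlphaScreen after a 30 min room-temperature compound incubation; cefsulodin titration served as intraplate control.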
POLB inh – inhibitors of human DNA polymerase beta. P06746. Pol beta primer extension/strand displacement, fluorescence kinetic. Potency, µM (highest dose often 114 µM), hits mostly inhibitors. actives 1.3% (n = 340,000). AID 485314
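Human Pol beta at 10 nM; strand-displacement substrate 50 nM final. Compound exposure 15 min at room temperature before start, reaction 10 min at room temperature.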
Numbers stand for hits; - = inactive; ? = inconclusive; . = not tested or not shown; [ ] = dose if it differs, or a comment. Most compounds without a hit are left out; they make up all but 2.5% or so of the library. Calls come from the whole dose curve; as a rule, active = well fitted curve in the direction sought with a large enough effect; inconclusive = small, poorly fitted or top-dose-only effect, or another doubt; inactive = no such curve, though single readings can be large; an effect the other way counts as inactive or inconclusive.

SMILES | Pol iota inh | WRN helicase inh | POLK inh | Pol eta inh | L3MBTL1 block | POLB inh
CCC(NC(=O)Nc1ccc(O)cc1)(C(F)(F)F)C(F)(F)F | 18µM | - | - | - | ? | -
O=C1/C(=C/c2ccccc2)CN(C(=O)CCN2CCOCC2)C/C1=C\c1ccccc1 | ? | ? | - | ? | . | .
Cc1c(Br)c(O)c(Br)c(O)c1/C=N/n1c(-c2ccccc2)n[nH]c1=S | 7.94µM | 44.7µM | 35.5µM | 3.16µM | . | 50.1µM
O=C(CCc1nc2sc3c(c2c(=O)[nH]1)CCCC3)NCCc1ccccc1 | 50.1µM | -[11.6 µM] | ? | ? | ? | .
CCOC(=O)C1=CN(Cc2cccc(-c3cccnc3)c2)S(=O)(=O)N(CC)C1C (stereo not drawn) | - | - | - | - | - | .
O=C(Cn1c(SCC(=O)N2CCc3ccccc3C2)nc2ccccc21)NC1CCCC1 | - | - | - | - | - | 89.1µM
COc1cccc(NC(=O)Cn2c(CCC(=O)O)ccc2-c2cccs2)c1 | - | - | - | - | . | -
COC(=O)c1ccc(CC(=O)c2c(C)cc(O)cc2O)o1 | ? | ? | 25µM | ? | ? | ?
Cc1ccc(NC(=O)C(=O)NCC(c2cccnc2)N2CCN(Cc3ccccc3)CC2)cc1F (stereo not drawn) | - | . | - | - | . | -
COc1ccc(-[n+]2c(C)cc(/C=C3\Sc4ccccc4N3C)cc2C)cc1 | - | ? | - | - | - | 35µM
O=C(CSC1=NC(=O)C(c2ccccc2)C(=O)N1)Nc1ccccc1[N+](=O)[O-] (stereo not drawn) | ? | -[11.6 µM] | ? | 50µM | - | ?
CCCCCCCCCCC[N+](C)(C)CC/C=C1/c2ccccc2Sc2ccc(Cl)cc21 | - | - | - | - | . | ?
COc1ccc2[nH]c(O)c(N=NC(=O)Cc3cccs3)c2c1 | ? | -[11.6 µM] | - | 32µM | . | ?
O=C(O)c1c2c(nc3ccc(S(=O)(=O)N4CCC(C(=O)N5CCCCC5)CC4)cc13)CCCC2 | ? | - | ? | 31.6µM | . | -
Cc1cccc2c(N=O)c(O)[nH]c12 | - | - | - | 35µM | . | -
COc1cccc(C2CC(c3ccc(NS(C)(=O)=O)cc3)=NN2C(=O)c2ccccc2)c1OC (stereo not drawn) | 89µM | - | - | ? | . | -
COc1ccc(CC(CN)c2ccccc2)cc1 (stereo not drawn) | - | - | - | - | - | -
CC(OC(=O)CNS(=O)(=O)c1ccc(C#N)cc1)C(=O)Nc1ccc(Cl)cn1 (stereo not drawn) | - | - | - | - | - | .
O=C1NC(=Nc2ccccc2)S/C1=C/c1cccs1 | ? | - | - | - | . | 31.6µM
CN(C)c1ccc(N=Nc2cccc3ccoc23)cc1 | - | - | - | - | 10µM | -
CCNc1nc(NCc2ccco2)c2ccccc2n1 | - | . | - | . | . | .
O=[N+]([O-])c1cc([N+](=O)[O-])c2nonc2c1Nc1ccccc1O | - | - | - | - | . | -
N=C1S/C(=C\c2ccco2)C(=O)N1c1nccs1 | ? | -[11.6 µM] | - | ? | ? | ?
O=C(O)CCc1ccc(-c2ccc(F)cc2)n1CC(=O)O | ? | - | - | 11.2µM | - | -
Cc1ccc(C)c(N2CCN(S(=O)(=O)c3ccc4c(c3)C(C)(C)C(=O)N4C)CC2)c1 | - | - | - | - | - | -
SMILES | Pol iota inh | WRN helicase inh | POLK inh | Pol eta inh | L3MBTL1 block | POLB inh
CCOC(=O)Cn1c(CCC(=O)O)ccc1-c1ccc(F)cc1 | - | - | - | - | - | -
Cc1cccc(CCNC(=O)c2cccc3c2C(=O)N(C2CCCCC2)C3)c1 | - | - | - | ? | . | 11.2µM
CCOP(=O)(c1ccc(N(C)C)cc1)C(O)c1cccnc1 (stereo not drawn) | - | - | - | - | - | -
Cc1ccc(Cc2c(C)nc3nc(SCC(=O)NCc4ccco4)nn3c2C)cc1 | ? | - | - | ? | ? | 22µM
C(=C\c1ccco1)/c1ccc2ccccc2n1 | ? | - | ? | - | 14µM | 10µM
O=c1oc(-c2cccnc2)nc2ccccc12 | - | - | - | - | - | -
COC(=O)c1ccc(S(=O)(=O)NCc2ccco2)n1C | - | - | - | - | - | -
CC(C)(C)c1nnc(N/N=C/c2ccccc2O)n(N)c1=O | - | - | - | - | 15.8µM | -
O=C(O)c1[nH]c2ccccc2c1C(c1c(F)cccc1Cl)c1c(C(=O)O)[nH]c2ccccc12 | - | - | - | - | - | -
Cc1ccc(C)c(N2CCN(S(=O)(=O)c3ccc4[nH]c(=O)ccc4c3)CC2)c1 | ? | - | - | ? | - | 28µM
O=C(CSc1nnc(-c2cccnc2)o1)Nc1ccc(Cl)cc1 | - | - | - | - | ? | -
COc1ccc(NC2CCCN(C(=O)c3csc(C(C)C)n3)C2)cc1OC (stereo not drawn) | - | - | - | - | . | -
CC(=O)c1c(C)[nH]c(C)c1C(C)=O | - | - | - | - | - | -
O=c1[nH]c2cc3c(cc2cc1CN(Cc1ccccc1)Cc1nnnn1Cc1ccco1)OCCO3 | 17.8µM | ? | ? | ? | ? | 31.6µM
O=C1C=C(c2cccc(Cl)c2O)C[C@@H](c2ccc3c(c2)OCO3)C1 | - | - | - | - | - | .
COc1ccc(-c2ccc3c(c2)S(=O)(=O)c2cccc(C(=O)NC[C@@H]4CCCO4)c2C3=O)cc1OC | ? | - | - | 28µM | - | .
Cc1ccc(NC(=O)CNS(=O)(=O)c2ccc(F)cc2)cc1C | ? | - | - | - | - | -
Cc1ccc(/C=C2\C(=N)N3N=C(CC(=O)N4CCOCC4)SC3=NC2=O)o1 | ? | - | ? | 28.2µM | . | ?
CCCS(=O)(=O)c1c(S(=O)(=O)CCC)c2cc(-c3ccncc3)ccn2c1C(=O)OC | - | - | - | - | - | -
COc1cc(/C=N/Nc2nn3cnnc3c3ccccc23)ccc1O | ? | ? | - | ? | - | 50.1µM
O=C(N/N=C/c1cccnc1)c1cc(-c2ccccc2OCc2ccccc2)n[nH]1 | - | - | - | - | - | 79µM
Cc1ccc2nc(C)cc(SCC(=O)N/N=C/c3ccco3)c2c1 | - | - | - | - | . | 39.8µM
COc1ccccc1CNC(=O)C1CCN(S(=O)(=O)c2c(C)noc2/C=C/c2cccs2)CC1 | 89µM | . | ? | - | . | -
Cc1cccc(N=C2NC(=O)/C(=C\c3cccs3)S2)c1 | - | - | - | ? | - | -
CCN(CC)Cc1cc2[nH]c3c4ccc(Cl)cc4ncc3c2cc1OC | ? | - | ? | - | . | 50.1µM
C#CCOCCOCCOCCNc1nc(N2CCN(C(=O)CCCCCCCCCCNC(=O)[C@H](CCCCN)n3cc(CCO)nn3)CC2)nc(N2CCN(C(=O)CCCCCCCCCCNC(=O)[C@H](CCCN=C(N)N)n3cc(C[C@@H](C)CC)nn3)CC2)n1 | ? | 35.5µM | ? | 79.4µM | - | .
Nn1cnnc1N/N=C/c1ccc(F)cc1 | 15.8µM | -[11.6 µM] | - | - | - | -
Cc1ccc(C(=O)OCc2nc3ccsc3c(=O)[nH]2)o1 | ? | - | - | - | - | .
